From PubChem BioAssay (Tox21)
Records with an inconclusive call do not appear. Active and inactive are the calls of the source. Unless noted, calls follow the shape of the full dose curve.

Tests used:
[1] = Nuclear factor erythroid 2-related factor 2/antioxidant responsive element (Nrf2/ARE) small molecule agonists: qHTS cell viability counter screen in human keratinocytes (AID 1919968; active = well fitted curve in the direction sought with a large enough effect in the repeat runs; an effect the other way counts as inactive or inconclusive; also: nearly all actives have a fitted effect of over 55% in size; also: potency is read from the fitted curve at half-maximal effect)
Procedure, shortened: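 HaCaT ARE reporter line, 1,500 cells/well; 5 h settle, 37 C/5% CO2; cpd in DMSO pinned; 23 h exposure; CellTiter-Fluor, 1 h; fluorescence.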

[2] = Nuclear factor erythroid 2-related factor 2/antioxidant responsive element (Nrf2/ARE) small molecule agonists: luciferase reporter gene qHTS assay in human keratinocytes (AID 1919969); also: nearly all actives have a fitted effect of over 35% in size; also: potency is read from the fitted curve at half-maximal effect
[3] = target: Gonadotropin-releasing hormone receptor (Homo sapiens) (UniProt P30968); test: Human gonadotropin-releasing hormone receptor (GnRHR) small molecule agonists, calcium flux assay in GnRHR-HEK293 cells (AID 1920063); also: nearly all actives have a fitted effect of over 35% in size
Chain of Gonadotropin-releasing hormone receptor (Homo sapiens) (P30968 whole entry, looked up): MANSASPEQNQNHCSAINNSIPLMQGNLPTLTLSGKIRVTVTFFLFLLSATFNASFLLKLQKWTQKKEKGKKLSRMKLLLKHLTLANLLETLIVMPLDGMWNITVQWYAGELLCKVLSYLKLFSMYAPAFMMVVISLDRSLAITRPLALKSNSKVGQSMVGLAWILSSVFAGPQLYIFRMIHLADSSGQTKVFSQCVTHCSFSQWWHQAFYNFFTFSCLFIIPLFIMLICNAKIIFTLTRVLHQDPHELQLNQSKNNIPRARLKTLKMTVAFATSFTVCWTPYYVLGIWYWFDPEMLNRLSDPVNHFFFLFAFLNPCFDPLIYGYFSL
Procedure, shortened: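 GnRHR-HEK293, 1500 cells/well, 18 h 37 C/5% CO2; Ca dye 1 h 37 C; cpd pinned (DMSO), agonist mode; kinetic FL 480/540, 3 min, 1 s reads; 15 conc, n=3.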

[4] = target: KiSS-1 receptor (Homo sapiens) (UniProt Q969F8); test: Human kisspeptin (KISS1R) small molecule agonists, calcium flux assay in KISS1R-HEK293 cells (AID 1920064; active = well fitted curve in the direction sought with a large enough effect in the repeat runs; an effect the other way counts as inactive or inconclusive)
Chain of KiSS-1 receptor (Homo sapiens) (Q969F8 whole entry, looked up): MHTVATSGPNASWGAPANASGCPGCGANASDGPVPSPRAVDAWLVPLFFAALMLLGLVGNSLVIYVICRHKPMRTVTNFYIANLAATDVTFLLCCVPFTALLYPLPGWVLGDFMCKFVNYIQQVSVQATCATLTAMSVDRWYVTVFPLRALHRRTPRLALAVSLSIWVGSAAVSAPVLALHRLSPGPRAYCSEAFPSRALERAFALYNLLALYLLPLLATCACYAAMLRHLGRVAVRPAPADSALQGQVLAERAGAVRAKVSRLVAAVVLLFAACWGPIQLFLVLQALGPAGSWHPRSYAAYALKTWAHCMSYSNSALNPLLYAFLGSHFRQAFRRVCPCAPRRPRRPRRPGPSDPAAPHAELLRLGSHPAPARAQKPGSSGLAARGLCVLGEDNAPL
Procedure, shortened: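 Stable human KISS1R HEK293 line; 18 h plating, 37 C/5% CO2; calcium dye 1 h 37 C; compound pin transfer; kinetic fluorescence Ex/Em 480/540, 3 min.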

[5] = G protein-coupled receptor (GPCR) small molecule agonists, calcium flux assay: HEK293 wild type cell line counter screen (AID 1920065)
Procedure, shortened: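 Kinetic fluorescence at Ex/Em 480/540, recorded every second over 3 min, served as the read-out after compound addition. Each compound was tested at 15 concentrations in triplicate on cells pre-loaded with calcium dye for 1 h.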

[6] = p53 small molecule agonists, cell-based qHTS assay with human liver microsomes (AID 1963577);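 also: p53 response element beta-lactamase reporter cells with liver microsomes plus NADPH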
Procedure, shortened: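 In this qHTS, p53 response-element beta-lactamase cells receive test compound together with a microsome/NADPH activating system (0.5 mg/mL final each) and are incubated 16 h at 37 C before LiveBLAzer fluorescence detection.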

[7] = p53 small molecule agonists, cell-based qHTS assay with rat liver microsomes (AID 1963578)
Procedure, shortened: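 Agonist mode in p53RE-bla reporter cells, with compounds co-incubated 16 h at 37 C alongside 0.5 mg/mL rat liver microsomes and 0.5 mg/mL NADPH (final), followed by a 2 h LiveBLAzer detection step.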

[8] = p53 small molecule agonists, cell-based qHTS assay with human liver microsomes: qHTS cell viability counter screen (AID 1963579); also: nearly all actives have a fitted effect of over 45% in size
Procedure, shortened: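 Metabolically activated exposure: compounds, human liver microsomes and NADPH (0.5 mg/mL final apiece) were added to p53RE-bla cells seeded 5 h earlier, left 16 h at 37 C, and then assessed for viability by CellTiter-Glo luminescence.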

[9] = p53 small molecule agonists, cell-based qHTS assay with rat liver microsomes: qHTS cell viability counter screen (AID 1963580); also: nearly all actives have a fitted effect of over 45% in size
Procedure, shortened: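 In HCT-116 cells carrying a p53 response element-bla reporter, compounds were metabolically activated in situ by rat liver microsomes with NADPH over 16 h. Cell ATP content then served as the cytotoxicity measure.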

[10] = p53 small molecule agonists, cell-based qHTS assay (AID 1963582; active = well fitted activation curve with a large enough effect in the signal ratio in the repeat runs, not every such curve was filed as active; the % refers to the signal ratio)
Procedure, shortened: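 Reporter line: p53RE-bla. Pre-incubation 5 h, 37 C, 5% CO2; compound (DMSO, pin tool) 16 h, 37 C; B/G FRET substrate 2 h RT; fluorescence intensity read.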

[11] = target: Muscarinic acetylcholine receptor M1 (Homo sapiens) (UniProt P11229); test: Cholinergic receptor muscarinic 1 (CHRM1) small molecule antagonists, cell-based qHTS assay (AID 1963588); also: nearly all actives have a fitted effect of over 40% in size
Chain of Muscarinic acetylcholine receptor M1 (Homo sapiens) (P11229 whole entry, looked up): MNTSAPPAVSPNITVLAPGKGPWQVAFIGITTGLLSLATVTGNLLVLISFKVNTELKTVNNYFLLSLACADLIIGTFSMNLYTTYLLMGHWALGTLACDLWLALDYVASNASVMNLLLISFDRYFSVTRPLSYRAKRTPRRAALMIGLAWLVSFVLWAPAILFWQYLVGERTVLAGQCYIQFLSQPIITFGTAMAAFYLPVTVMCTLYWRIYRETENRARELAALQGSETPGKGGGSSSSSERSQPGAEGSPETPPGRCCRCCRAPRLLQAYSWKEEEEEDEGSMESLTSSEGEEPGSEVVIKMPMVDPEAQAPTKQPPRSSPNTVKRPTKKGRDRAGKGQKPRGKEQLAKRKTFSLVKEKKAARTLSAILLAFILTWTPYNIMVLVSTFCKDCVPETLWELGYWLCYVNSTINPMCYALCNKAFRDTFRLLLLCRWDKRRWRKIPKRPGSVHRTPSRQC
Procedure, shortened: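 CHRM1-CHO calcium-flux assay, antagonist mode. Cells were seeded 18 h, dye-loaded 1 h at 37 C and given compound for 5 min at RT, then acetylcholine was added at 50nM. FDSS fluorescence was read 3 min; 15 concentrations, three runs.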

[12] = target: Muscarinic acetylcholine receptor M1 (Homo sapiens) (UniProt P11229); test: Cholinergic receptor muscarinic 1 (CHRM1) small molecule agonists, cell-based qHTS assay (AID 1963589); also: nearly all actives have a fitted effect of over 35% in size
Procedure, shortened: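 Human M1 in stable CHO line; 18 h plating, 1 h dye load 37 C; cpd added (agonist mode); Ca2+ fluorescence kinetic read, 1 s intervals; 15 conc, 3 runs.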

[13] = cAMP Responsive Elements (CRE) small molecule agonists, cell-based qHTS assay (AID 1963590)
Procedure, shortened: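 HEK 293T CRE-bla, 2,000 cells/well, 18 h preincubation 37 C/5% CO2; cpds (DMSO) pinned, 3 h; LiveBLAzer B/G FRET substrate, 2 h RT.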

[14] = cAMP Responsive Elements (CRE) small molecule antagonists, cell-based qHTS assay (AID 1963591; active = well fitted inhibition curve with a large enough effect in the signal ratio in the repeat runs, not every such curve was filed as active; the % refers to the signal ratio)
Procedure, shortened: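 Beta-lactamase reporter read by FRET substrate (LiveBLAzer B/G) after 2 h at room temperature. CRE-bla HEK293T cells had received compound plus 0.25 uM (final) NKH477 for 3 h at 37 °C.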

[15] = target: Beta-2 adrenergic receptor (Homo sapiens) (UniProt P07550); test: Adrenergic beta2 receptor (ADRB2) small molecule antagonists, cell-based qHTS assay (AID 1963592); also: nearly all actives have a fitted effect of over 50% in size; also: potency is read from the fitted curve at half-maximal effect; as to activity change, negative = inhibition: series mostly up to about 92 µM
Chain of Beta-2 adrenergic receptor (Homo sapiens) (P07550 whole entry, looked up): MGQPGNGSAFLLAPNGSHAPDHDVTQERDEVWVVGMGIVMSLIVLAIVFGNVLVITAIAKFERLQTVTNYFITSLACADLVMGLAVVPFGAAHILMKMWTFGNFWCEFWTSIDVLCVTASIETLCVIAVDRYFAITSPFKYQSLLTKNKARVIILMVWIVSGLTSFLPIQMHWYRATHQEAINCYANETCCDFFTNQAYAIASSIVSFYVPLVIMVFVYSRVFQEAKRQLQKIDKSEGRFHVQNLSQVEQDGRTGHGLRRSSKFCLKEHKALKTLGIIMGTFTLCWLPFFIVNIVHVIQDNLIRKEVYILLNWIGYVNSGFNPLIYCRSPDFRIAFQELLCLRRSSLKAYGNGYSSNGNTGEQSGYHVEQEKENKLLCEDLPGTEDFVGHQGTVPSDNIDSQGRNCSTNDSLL
Procedure, shortened: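 Cells (CHO, stable ADRB2 overexpression) incubated 18-20hr at 37C; compounds added from DMSO; agonist mix (1nM isoproterenol, 100uM IBMX, 25uM Ro-20-1724) added; 0.5hr RT; d2-cAMP and anti-cAMP-cryptate added; 1hr RT; 665/615 nm read.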

[16] = target: Beta-2 adrenergic receptor (Homo sapiens) (UniProt P07550); test: Adrenergic beta2 receptor (ADRB2) small molecule agonists, cell-based qHTS assay (AID 1963593);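 also: CHO cells stably overexpressing human ADRB2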
Procedure, shortened: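 CHO cells stably over-expressing ADRB2 were plated overnight at 37C, then dosed with compounds plus a stimulation mix containing 100uM IBMX and 25uM Ro-20-1724 for 0.5hr at room temperature. cAMP was measured by HTRF competition, 1hr.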

[17] = target: D(2) dopamine receptor (Homo sapiens) (UniProt P14416); test: Dopamine D2 receptor (DRD2) small molecule agonists, cell-based qHTS assay (AID 1963594); also: nearly all actives have a fitted effect of over 35% in size
Chain of D(2) dopamine receptor (Homo sapiens) (P14416 whole entry, looked up): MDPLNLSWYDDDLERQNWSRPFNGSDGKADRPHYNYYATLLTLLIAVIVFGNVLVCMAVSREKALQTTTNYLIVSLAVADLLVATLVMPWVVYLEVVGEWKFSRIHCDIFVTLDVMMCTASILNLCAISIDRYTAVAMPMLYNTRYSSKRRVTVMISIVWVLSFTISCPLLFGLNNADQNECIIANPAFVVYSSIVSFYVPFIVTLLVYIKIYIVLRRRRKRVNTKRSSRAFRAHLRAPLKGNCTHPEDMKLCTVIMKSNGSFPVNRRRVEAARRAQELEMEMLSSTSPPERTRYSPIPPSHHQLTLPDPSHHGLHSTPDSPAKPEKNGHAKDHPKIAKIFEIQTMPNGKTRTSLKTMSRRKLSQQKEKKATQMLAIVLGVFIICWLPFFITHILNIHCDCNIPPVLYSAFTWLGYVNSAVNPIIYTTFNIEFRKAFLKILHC
Procedure, shortened: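 HEK293 cells stably expressing DRD2 were cultured 24 h at 37 C, then given Ro20-1724 (0.1 mM final) and compounds for 10 min at room temperature. NKH477 (200nM) was then added for 30 min. cAMP was read by HTRF.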

[18] = target: 5-hydroxytryptamine receptor 2A (Homo sapiens) (UniProt P28223); test: 5-hydroxytryptamine receptor 2A (HTR2A) small molecule antagonists, cell-based qHTS assay (AID 1963586); also: nearly all actives have a fitted effect of over 45% in size
Chain of 5-hydroxytryptamine receptor 2A (Homo sapiens) (P28223 whole entry, looked up): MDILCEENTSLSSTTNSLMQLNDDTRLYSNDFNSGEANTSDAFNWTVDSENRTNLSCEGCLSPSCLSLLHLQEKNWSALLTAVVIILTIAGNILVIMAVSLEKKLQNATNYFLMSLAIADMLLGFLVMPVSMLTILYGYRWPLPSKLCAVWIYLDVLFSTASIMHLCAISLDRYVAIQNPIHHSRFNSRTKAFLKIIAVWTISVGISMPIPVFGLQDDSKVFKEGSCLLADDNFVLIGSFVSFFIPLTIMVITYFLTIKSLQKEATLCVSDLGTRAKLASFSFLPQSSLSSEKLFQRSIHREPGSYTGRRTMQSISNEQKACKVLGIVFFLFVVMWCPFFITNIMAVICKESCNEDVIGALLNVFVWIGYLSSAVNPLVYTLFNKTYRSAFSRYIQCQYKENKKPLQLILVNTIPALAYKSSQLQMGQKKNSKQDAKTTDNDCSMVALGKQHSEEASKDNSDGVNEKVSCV
Procedure, shortened: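 Antagonist-mode intracellular calcium assay: DOI (4 nM) added after 5 min compound pre-incubation at room temperature to dye-loaded HTR2A-CHO cells. Fluorescence followed for 3 min, sampled every second.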

[19] = target: 5-hydroxytryptamine receptor 2A (Homo sapiens) (UniProt P28223); test: 5-hydroxytryptamine receptor 2A (HTR2A) small molecule agonists, cell-based qHTS assay (AID 1963587); also: nearly all actives have a fitted effect of over 30% in size; also: potency is read from the fitted curve at half-maximal effect
Procedure, shortened: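 HTR2A-CHO cells, plated 18 h at 37 C/5% CO2, dye-loaded 1 h at 37 C; compounds in DMSO added by pin tool (agonist mode). Intracellular calcium flux read as kinetic fluorescence on FDSS over 2 min at 1 s intervals.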

[20] = target: D(2) dopamine receptor (Homo sapiens) (UniProt P14416); test: Dopamine D2 receptor (DRD2) small molecule antagonists, cell-based qHTS assay (AID 1963595; active = well fitted inhibition curve with a large enough effect in the signal ratio in the repeat runs, with a control signal flat; the % refers to the signal ratio)
Procedure, shortened: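 Stable D2 receptor HEK293 line, 24 h after seeding. Compound preincubated 10 min, then quinpirole (12 nM) with forskolin analogue NKH477 (200 nM), 30 min, room temperature. Detection by time-resolved FRET of cAMP.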
% is scaled to controls: 0 for no effect and ±100 for the full control effect.

CCN(O)CC
inactive: Potency [1] | Potency [2] | Potency [3] | outcome [4] | outcome [5] | Potency [6] | Potency [7] | Potency [8] | Potency [9] | Potency [10] | Potency [11] | Potency [12] | Potency [13] | Potency [14] | Potency [15] | Potency [16] | Potency [17]

CCCCN(C)C
inactive: Potency [1] | Potency [2] | Potency [3] | outcome [4] | outcome [5] | Potency [6] | Potency [7] | Potency [8] | Potency [9] | Potency [10] | Potency [18] | Potency [19] | Potency [13] | Potency [14] | Potency [16] | Potency [17] | Potency [20]

CO[Si](CCCn1c(=O)n(CCC[Si](OC)(OC)OC)c(=O)n(CCC[Si](OC)(OC)OC)c1=O)(OC)OC
inactive: Potency [1] | Potency [2] | Potency [3] | outcome [4] | outcome [5] | Potency [6] | Potency [7] | Potency [8] | Potency [9] | Potency [10] | Potency [18] | Potency [19] | Potency [11] | Potency [13] | Potency [14] | Potency [16] | Potency [17] | Potency [20]

CCCCCCCCCCCCCCNCCO
inactive: Potency [3] | outcome [4] | outcome [5] | Potency [6] | Potency [7] | Potency [8] | Potency [9] | Potency [10] | Potency [11] | Potency [12] | Potency [13] | Potency [14] | Potency [15] | Potency [16] | Potency [20]
active: Potency [1] 26.6 µM | Potency [2] 13.3 µM | Potency [19] 23.9 µM

O=C(Nc1cccc2c(=O)cc(-c3nn[nH]n3)oc12)c1ccc(OCCCCc2ccccc2)cc1
inactive: Potency [1] | Potency [2] | Potency [3] | outcome [4] | outcome [5] | Potency [6] | Potency [7] | Potency [8] | Potency [9] | Potency [10] | Potency [18] | Potency [19] | Potency [11] | Potency [15] | Potency [17] | Potency [20]

ClC1=C(Cl)C1(Cl)Cl
inactive: Potency [1] | Potency [2] | Potency [3] | outcome [4] | outcome [5] | Potency [6] | Potency [7] | Potency [8] | Potency [9] | Potency [10] | Potency [19] | Potency [11] | Potency [13] | Potency [14] | Potency [15] | Potency [17] | Potency [20]

Cc1ccc(Cl)c(OCC(O)CNC(C)(C)C)c1 (stereo unspecified)
inactive: Potency [1] | Potency [2] | Potency [3] | outcome [4] | outcome [5] | Potency [6] | Potency [7] | Potency [8] | Potency [9] | Potency [10] | Potency [19] | Potency [11] | Potency [12] | Potency [14] | Potency [17] | Potency [20]

CN1CCN(c2c(F)cc3c(=O)c(C(=O)O)cn4c3c2OCN4C)CC1
inactive: activity change, negative = cytotoxicity [1] 9.2% [at 19 µM] | activity, positive = activation [2] -3.8% [at 19 µM] | activity change [3] 0.0141% [at 11.8 µM, hits give high values] | activation [4] -1.38% [at 15.8 µM] | activation [5] -0.0119% [at 11.8 µM] | activation [6] 0.808% [at 13.5 µM] | activation [7] -0.432% [at 13.6 µM] | activity change, negative = cytotoxicity [8] -4.82% [at 13.5 µM] | activity change, negative = cytotoxicity [9] -2.46% [at 13.5 µM] | activation [10] -0.645% [at 13.5 µM] | activation [19] -1.68% [at 15.9 µM] | activity, negative = inhibition [11] -0.388% [at 12.6 µM] | activation [12] -0.139% [at 15.8 µM] | activity change, negative = inhibition [14] -9.33% [at 18.9 µM] | activity change, negative = inhibition [15] 2.14% [at 19 µM] | Potency [16] | activation [17] 11.6% [at 19 µM] | activity change, negative = inhibition [20] 2.83% [at 18.9 µM]

C/C=C(\C)C#N
inactive: Potency [1] | Potency [2] | Potency [3] | outcome [4] | outcome [5] | Potency [6] | Potency [7] | Potency [8] | Potency [9] | Potency [10] | Potency [18] | Potency [19] | Potency [13] | Potency [15] | Potency [20]

CN1CCN(C2=Nc3ccccc3Oc3ccc(Cl)cc32)CC1
inactive: Potency [1] | Potency [2] | Potency [3] | outcome [4] | outcome [5] | Potency [6] | Potency [7] | Potency [8] | Potency [9] | Potency [10] | Potency [19] | Potency [11] | Potency [12] | Potency [17]

O=C(Nc1ccccc1)Nc1ccccc1
active: Potency [15] 68.9 µM
inactive: Potency [1] | Potency [2] | Potency [3] | outcome [4] | outcome [5] | Potency [6] | Potency [7] | Potency [8] | Potency [9] | Potency [10] | Potency [18] | Potency [19] | Potency [12] | Potency [13] | Potency [17] | Potency [20]

CC=C(Cl)Cl
inactive: Potency [1] | Potency [2] | Potency [3] | outcome [4] | outcome [5] | Potency [6] | Potency [7] | Potency [8] | Potency [9] | Potency [10] | Potency [18] | Potency [19] | Potency [12] | Potency [14] | Potency [17] | Potency [20]

CN1CCN(N)CC1
inactive: Potency [1] | Potency [2] | Potency [3] | outcome [4] | outcome [5] | Potency [6] | Potency [7] | Potency [8] | Potency [9] | Potency [10] | Potency [18] | Potency [19] | Potency [12] | Potency [13] | Potency [14] | Potency [15] | Potency [16] | Potency [17] | Potency [20]

CN(C)CCN1C(=O)c2ccccc2N(C)c2ccccc21
inactive: Potency [1] | Potency [2] | Potency [3] | outcome [4] | outcome [5] | Potency [6] | Potency [7] | Potency [8] | Potency [9] | Potency [10] | Potency [19] | Potency [12] | Potency [13] | Potency [14] | Potency [15] | Potency [16] | Potency [17] | Potency [20]
